Experimental data: PubChem BioAssay
Some of the results follow. Values without a mark were called inactive. Activity calls are given as the source filed them.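 Rule for the calls, unless noted: active = signal rise of 40% or more at 20 µM, treated as a fluorescence artifact; inactive = the rest.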

Test: apoptosome-driven caspase-3 activation blockers – biochemical, fluorescence, DEVD-Rh110, 20 µM, confirmation (AID 504614;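 active = mean inhibition of at least 40% at 20 µM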;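 note: plate controls were DMSO wells for no effect and DEVD-CHO caspase inhibitor control wells for full effect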)
Details: reconstituted apoptosome, caspase-3 DEVD-Rh110 fluorescence; at 20 µM; hits give high values

| SMILES | inhibition |
| --- | --- |
| COc1cccc(-c2sc3ccc(OC)cc3c2-c2ccc(OCCN3CCCCC3)cc2)c1 | 4.75% |
| CCC(C)(C)c1ccc(OCC(=O)N(C)C)c(C(C)(C)CC)c1 | 17.9% |
| CC(C)CC[n+]1ccn(C2=C([O-])c3ccccc3C(=O)/C2=N\S(=O)(=O)c2ccccc2)c1 | 62.6% (active) |
| CC1=NN(c2ccc(Cl)c(C(=O)O)c2)C(=O)/C1=C/c1ccc(-c2ccccc2[N+](=O)[O-])o1 | 16.8% |

Test: detection-step artefacts after completed caspase reaction – biochemical, fluorescence, Rh110, 20 µM, artefact control for Apaf-1 inhibitor project, confirmation (AID 504615)
Details: quenched caspase reaction, at 20 µM, hits give high values

| SMILES | activation (fluorescence interference) [%] |
| --- | --- |
| CCCCNC(=O)C(C)N(CCN(C)C)C(=O)CCCCCN1C(=O)NC(c2ccc(Cl)cc2)C(C(=O)OCc2ccccc2)=C1C (centres undefined) | -179 |
| O=C(CN1CCN(S(=O)(=O)c2ccc3ccccc3c2)CC1)NC(=O)NC1CCCCC1 | 20 |
| CCCCCCc1cc2cc(-c3nnc(-c4ccccc4)o3)c(=O)oc2cc1O | 7.27 |
| O=C1Nc2ccc([N+](=O)[O-])cc2C1=Nc1cccc(CO)c1 | -4.07 |
| Cc1ccc2nc(N3CCN(C(=O)c4ccco4)CC3)sc2c1 | -1.75 |
| CCC(=O)Nc1c(S(=O)(=O)c2ccccc2)c2nc3ccccc3nc2n1Cc1ccccc1 | -0.44 |
| COCC(C)OC(=O)c1c(N)n(CCCN2CCOCC2)c2nc3ccccc3nc12 (centres undefined) | 0.94 |
| CCOC(=O)N1CCC(c2cc(=O)n(-c3ccccc3)[nH]2)CC1 | 8.7 |
| O=C1NNC(c2ccccc2)=N/C1=C\c1ccc(Cl)cc1 | 7.08 |
| c1ccc(C[C@H]2CNCCN2CCC23CC4CC(CC(C4)C2)C3)cc1 | -3.75 |
| C#CCOCCOCCOCCNc1nc(N2CCN(C(=O)C([C@@H](C)O)n3cc([C@@H](N)CCCCN)nn3)CC2)nc(N2CCN(C(=O)[C@H](CCCCN)n3cc(CN)nn3)CC2)n1 (some centres undefined) | -7.33 |
| CCOc1c(Br)cc(/C=C2\C(=O)N(CCC#N)N=C2C)cc1OC | 1.73 |
| COc1ccccc1C1C(C#N)=C(N)Oc2c1c(-c1ccccc1)nn2-c1ccccc1 (centres undefined) | 5.51 |
| CCCCCCCCCCOC(=O)Cn1c(COc2cccc(OC)c2)[n+](C)c2ccccc21 | 23 |
| CCN(CC(=O)NCc1cccs1)C(=O)c1cccc(S(=O)(=O)Nc2ccccc2OC)c1 | -3.02 |
| COc1ccc(NC(=O)CN(Cc2ccccc2)S(C)(=O)=O)cc1OC | 2.48 |
| Cc1[nH]n(-c2ccccc2)c(=O)c1/C=N/NC(=O)c1ccoc1C | -3.23 |
| c1ccc2c(CCN3CCNC[C@H]3Cc3cccc4ccccc34)cccc2c1 | 8.34 |
| O=C(CCCN1CCc2[nH]c3ccc(F)cc3c2C1)c1ccc(F)cc1 | 4.85 |
| O=C(CCNS(=O)(=O)c1ccccc1)NCCSc1ccc(Br)cc1 | 5.12 |

| SMILES | activation (fluorescence interference) [%] |
| --- | --- |
| COc1ccc(C(CNC(=O)c2ccc(S(=O)(=O)Nc3ccccc3F)cc2)N(C)C)cc1 (centres undefined) | -0.45 |
| NC[C@H](Cc1ccccc1)NCCc1cc(C(F)(F)F)cc(C(F)(F)F)c1 | 11.5 |
| C#CCOCCOCCOCCNc1nc(N2CCN(C(=O)CCCCCCCCCCNC(=O)[C@H](CCCCN)n3cc(C)nn3)CC2)nc(N2CCN(C(=O)CCCCCCCCCCNC(=O)[C@H](CO)n3cc(CCCSC)nn3)CC2)n1 | 3.38 |
| C#CCOCCOCCOCCNc1nc(N2CCN(C(=O)CCCCCCCCCCNC(=O)Cn3cc(CCCCCN)nn3)CC2)nc(N2CCN(C(=O)CCCCCCCCCCNC(=O)[C@H](CO)n3cc(CCCSC)nn3)CC2)n1 | 4.21 |
| CCN(CC)CCOc1ccc2c(c1)C(=NNC(=O)c1ccccn1)c1cc(OCCN(CC)CC)ccc1-2 | 15.8 |
| Cc1cc(C)n(-c2nc(SCC(=O)N3CCCC3)c3c4c(sc3n2)CCCC4)n1 | 8.64 |
| O=C(N/N=C\c1cccnc1)c1cc(-c2ccccc2)nc2c(Cl)cccc12 | 2.87 |
| CCOC(=O)C1CCN(C(=O)c2cccc(S(=O)(=O)N(CC)c3ccccc3)c2)CC1 | 5.38 |
| Cc1ccc2c(c1)C1CN(C)CCC1N2S(=O)(=O)c1ccc(Oc2ccc([N+](=O)[O-])cc2)cc1 (centres undefined) | 1.73 |
| COc1ccc(-c2nc3cc(C)ccn3c2NC2CCCCC2)cc1SC1CCCCC1 | -1.22 |
| Cc1c(-c2nn(C)c(=O)c3ccccc23)oc2ccc(F)cc2c1=O | 2.5 |
| CC(=O)Nc1ccc(Nc2cc(C)nc(Nc3ccc(NC(C)=O)cc3)n2)cc1 | 4.46 |
| CN(C)S(=O)(=O)c1ccc2oc(SCC(=O)Nc3ccccc3F)nc2c1 | 10.6 |
| O=c1cc(N2CCCCC2)c(-c2ccccc2)nn1Cc1cccc(F)c1 | 9.4 |
| Cc1cc(N2CCCC2)ccc1NC(=O)COc1ccc(Cl)cc1 | 1.52 |
| CCc1ccc(CNC(=O)C2CCN(c3nnc(C)c4c(C)n(-c5ccc(C)cc5)nc34)CC2)cc1 | 0.21 |
| COc1cccc(-c2sc3ccc(OC)cc3c2-c2ccc(OCCN3CCCCC3)cc2)c1 | 11.8 |
| CCC(C)(C)c1ccc(OCC(=O)N(C)C)c(C(C)(C)CC)c1 | 8.45 |
| CC(C)CC[n+]1ccn(C2=C([O-])c3ccccc3C(=O)/C2=N\S(=O)(=O)c2ccccc2)c1 | 5.73 |
| CC1=NN(c2ccc(Cl)c(C(=O)O)c2)C(=O)/C1=C/c1ccc(-c2ccccc2[N+](=O)[O-])o1 | 6.42 |
